Shown is part of a subset that was picked to be rich in hits.
VDR inh: vitamin D3 receptor (human) inhibition. P11473. Potency, µM, for the others: max response, negative = inhibition, most hits filed as inhibitors. AID 504847. VDR-SRC2-3 peptide fluorescence polarization, 2 h. 400,000 tested, 0.93% active; also: potency is read from the fitted curve at half-maximal effect; % is scaled to controls: 0 for no effect and ±100 for the full control effect
Target sequence (P11473 whole entry, looked up): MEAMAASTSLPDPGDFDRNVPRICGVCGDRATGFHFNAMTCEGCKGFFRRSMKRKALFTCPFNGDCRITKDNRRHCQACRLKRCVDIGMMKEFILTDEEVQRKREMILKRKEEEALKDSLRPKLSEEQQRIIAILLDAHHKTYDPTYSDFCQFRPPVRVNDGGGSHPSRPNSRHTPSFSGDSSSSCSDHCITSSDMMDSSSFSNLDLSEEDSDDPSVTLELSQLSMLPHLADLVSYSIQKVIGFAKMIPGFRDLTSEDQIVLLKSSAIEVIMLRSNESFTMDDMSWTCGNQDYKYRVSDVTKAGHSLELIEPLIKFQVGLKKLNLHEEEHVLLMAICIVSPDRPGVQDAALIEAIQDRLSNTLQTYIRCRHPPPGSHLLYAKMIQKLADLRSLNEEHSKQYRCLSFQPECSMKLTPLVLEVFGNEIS
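FP read-out; VDR + SRC2-3 coactivator peptide; 23 nl compound by pintool; 2 h RT incubation; reagents held at 4 deg C, protected from light.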
ALOX12 inh: inhibitors of human 12S-lipoxygenase ALOX12 | Potency, µM (doses to about 108 µM), for inactives: at the top dose activity change, negative = inhibition, most hits filed as inhibitors | 580,000 tested, 1.1% active | P18054 | AID 1671190 | purified 12hLO, xylenol orange hydroperoxide absorbance; also: potency is read from the fitted curve at half-maximal effect; % is scaled to controls: 0 for no effect and ±100 for the full control effect
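Hydroperoxide product was detected by ferrous iron/xylenol orange as the 573 to 405 nm absorbance ratio. Arachidonic acid at 40 uM (final) was turned over for 30 min at room temperature by 150 nM human 12hLO, pH 7.0 Hepes buffer, after 15 min compound preincubation.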
G9a block: inhibitors of human histone lysine methyltransferase G9a. Potency, µM (top dose mostly 102 µM), for the others: at the top dose activity, negative = inhibition, most hits filed as inhibitors. G9a H3K9 monomethylation, AlphaScreen, 2 h. Q96KQ7. 350,000 tested, 8.8% active; also: potency is read from the fitted curve at half-maximal effect; % is scaled to controls: 0 for no effect and ±100 for the full control effect; nearly all actives have a fitted effect of over 75% in size
Target sequence (Q96KQ7 913-1193 limits assumed): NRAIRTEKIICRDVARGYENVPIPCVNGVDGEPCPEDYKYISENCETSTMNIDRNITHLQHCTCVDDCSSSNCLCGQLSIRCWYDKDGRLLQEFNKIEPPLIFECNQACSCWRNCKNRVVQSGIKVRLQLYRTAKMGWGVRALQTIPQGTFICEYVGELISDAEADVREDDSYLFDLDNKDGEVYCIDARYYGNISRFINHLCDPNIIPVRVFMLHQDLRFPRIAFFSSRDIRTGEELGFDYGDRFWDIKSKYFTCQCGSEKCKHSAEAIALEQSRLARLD
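Enzyme 20 nM + cpd, 15 min RT; add b-H3K9 pep 500 nM / SAM 20 uM; 2 h RT; anti-H3K9me1 Ab 0.5 ug/mL + SA donor / anti-rabbit acceptor beads 20 ug/mL each, 10 min; AlphaScreen read.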
Sfp PPTase inh: blocks B. subtilis Sfp PPTase activity. 310,000 tested, 3.5% active. Biochemical Sfp PPTase activity, qHTS. Potency, µM, for inactives: largest response in the series, negative = inhibition, most hits filed as inhibitors;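 also: the enzyme is Sfp with the accession as filed and its product quenches rhodamine fluorescence; potency is read from the fitted curve at half-maximal effect; 0% = enzyme reaction without inhibitor and -100% = no enzyme wells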
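Buffer: 50 mM Hepes-Na pH 7.6, 10 mM MgCl2, 0.01% Nonidet P-40, 0.01% BSA. Enzyme 15 nM, pre-exposed to compound 15 min; substrates then added and fluorescence change tracked over 30 min.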
GRP78 ERSR act: inducers of ER stress response in human glioma cells. Potency, µM, without a hit: at the top dose activation, most hits filed as activators. 420,000 tested, 0.02% active. U87-MG GRP78 promoter luciferase reporter, 16 h; also: potency is read from the fitted curve at half-maximal effect; series mostly up to about 76 µM; % of control where 0% means no effect; nearly all actives have a fitted effect of over 35% in size
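Stably transfected U87-MG human glioma cells carrying a GRP78-based luminescent sensor were seeded at 1000 cells/well, pin-dosed with compounds and incubated 16 h. Luciferase reagent was then added, and end-point luminescence was read after 10 min at room temperature.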
USP1 UbRho: USP1-UAF1 deubiquitinase inhibition validated; Potency, µM (doses to about 114 µM), for inactives: at the highest dose activity change, negative = inhibition, hits mostly inhibitors; 50 tested, 50% active; Ub-Rhodamine cleavage, fluorescence kinetic read; shares compounds with VDR inh
VDR inh confirm: confirmation of human vitamin D receptor inhibitors; 840 tested, 89% active; shares compounds with VDR inh; Potency, µM, actives largely listed as inhibitors; VDR-coactivator inhibition assay, qHTS confirmation; also: potency is read from the fitted curve at half-maximal effect
VDR FP: confirmation of human VDR-coactivator binding inhibitors, fluorescein label | Potency, µM (titrated, usually from 57.1 µM), for inactives: top-dose activity change, negative = inhibition, hits mostly inhibitors | 840 tested, 48% active | shares compounds with VDR inh | VDR-coactivator binding, fluorescein fluorescence polarization; also: potency is read from the fitted curve at half-maximal effect
VDR bla: VDR (human) inhibition, cell-based beta-lactamase validation; shares compounds with VDR inh; VDR beta-lactamase reporter cells, FRET ratio; cells co-treated with VDR agonist LG190178; Potency, µM (doses to about 46.1 µM), for inactives: at the highest dose activity change, negative = inhibition, actives largely listed as inhibitors; 840 tested, 23% active; also: potency is read from the fitted curve at half-maximal effect; % is scaled to controls: 0 for no effect and ±100 for the full control effect
VDR cytotox: cytotoxic in counter-screen for VDR inhibitors. shares compounds with VDR inh. cytotoxicity counter-screen, cell viability, qHTS. Potency, µM (titrated, usually from 48.3 µM), without a hit: at the top dose activity change, negative = cytotoxicity, most hits filed as cytotoxic. 840 tested, 18% active. AID 602204;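 also: potency is read from the fitted curve at half-maximal effect; plate controls were DMSO for no effect and high-concentration cycloheximide for full effect; nearly all actives have a fitted effect of over 75% in size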
Starred values were filed as active, the others as inactive; [ ] = remark or other dose. Calls follow the shape of the dose curve; as a rule, active = well fitted curve in the direction sought with a large enough effect; inconclusive = small, poorly fitted or top-dose-only effect, or another doubt; inactive = no such curve, though single readings can be large; an effect the other way counts as inactive or inconclusive.

For CNC(=O)NC(=O)CN(C)Cc1ccccc1C(F)(F)F the results were ALOX12 inh 0%.
COc1cc2c(cc1OC)-c1cc3nc4ccccc4nc3n1C(C)(C)C2 was read as VDR inh 7.1µM*, ALOX12 inh inconclusive, Sfp PPTase inh inconclusive, GRP78 ERSR act -4%, USP1 UbRho 47µM*, VDR inh confirm 20*, VDR FP inconclusive, VDR bla inconclusive and VDR cytotox -8%.
`Cc1oc2c(c1C(=O)c1ccccc1)C(=O)C(=O)c1ccccc1-2` gave VDR inh inconclusive, ALOX12 inh inconclusive, G9a block inconclusive, Sfp PPTase inh 50µM*, GRP78 ERSR act -14%, VDR inh confirm 2.5*, VDR FP 3.2µM*, VDR bla 21µM* and VDR cytotox 3.4µM*.
For N#Cc1ncn(CC(=O)NCC(=O)Nc2ccccc2Br)n1 the results were ALOX12 inh 20%.
Screening CN(Cc1ccccc1)C(=O)C[C@@H]1CCNC[C@@H]1Cc1cc(COc2ccccc2)on1 returned ALOX12 inh -5%[176 µM].
For CCOc1cc(/C=C2\COc3ccccc3C2=O)cc(Br)c1OCC(=O)N(C)C the results were VDR inh 20µM*, ALOX12 inh -25%, G9a block 40µM*, Sfp PPTase inh 50µM*, GRP78 ERSR act -17%, VDR inh confirm 6*, VDR FP inconclusive, VDR bla inconclusive and VDR cytotox 18µM*.
`Cn1nc(C(=O)OCC(=O)NC(=O)c2ccc(C(C)(C)C)cc2)c2ccccc2c1=O` gave ALOX12 inh 22%.
Screening COc1ccc(S(=O)(=O)Nc2cc(Sc3ncn[nH]3)c(O)c3ccccc23)cc1 returned VDR inh 20µM*, ALOX12 inh inconclusive, G9a block 1.6µM*, Sfp PPTase inh 3.5µM*, GRP78 ERSR act -11%, VDR inh confirm 21*, VDR FP inconclusive, VDR bla inconclusive and VDR cytotox 18µM*.
Screening Cc1cc(NC(=O)C(C)Sc2nnc(C)n2-c2ccccc2C)no1 (stereo not drawn) returned ALOX12 inh 32%.
For CCOC(=O)Cc1[nH]nc2c1C(c1ccsc1)C(C#N)=C(N)O2 (stereo not drawn) the results were VDR inh 8%, ALOX12 inh -1%, G9a block 5%, Sfp PPTase inh 15% and GRP78 ERSR act -2%.
`CC1CCN(c2oc(-c3ccc(COc4ccc(Cl)cc4)o3)nc2C#N)CC1` gave VDR inh 17%, ALOX12 inh -11%, G9a block inconclusive and GRP78 ERSR act -5%.
For CN(c1ccccc1)S(=O)(=O)c1ccc(NC(=O)c2nc(S(C)(=O)=O)ncc2Cl)cc1 the results were VDR inh 20µM*, ALOX12 inh inconclusive, G9a block 11µM*, Sfp PPTase inh 28µM*, GRP78 ERSR act -16%, VDR inh confirm 3.8*, VDR FP 3.5µM*, VDR bla 3.7µM* and VDR cytotox 8.2µM*.
For COc1ccc(/C=C2\COc3ccccc3C2=O)cc1OC the results were VDR inh inconclusive, ALOX12 inh -30%, G9a block -10%[59 µM], Sfp PPTase inh -20%, GRP78 ERSR act inconclusive, VDR inh confirm 22*, VDR FP 16µM*, VDR bla inconclusive and VDR cytotox inconclusive.
COC(=O)CSC1=NS(=O)(=O)c2ccccc21 was read as VDR inh 32µM*, G9a block 1.4µM*, Sfp PPTase inh 3.5µM*, GRP78 ERSR act -5%, VDR inh confirm 8.4*, VDR FP inconclusive, VDR bla 18% and VDR cytotox -4%.
COCCn1cnc2ccc(-c3ccsc3)nc2c1=O was read as ALOX12 inh -7%[176 µM].
For O=C1NN(c2ccc(F)c(Cl)c2)C(=O)/C1=C\c1cccc(OC(=O)c2cccs2)c1 the results were VDR inh 22µM*, ALOX12 inh -32%, G9a block 20µM*, Sfp PPTase inh -6%, GRP78 ERSR act inconclusive, VDR inh confirm 11*, VDR FP inconclusive, VDR bla -18% and VDR cytotox -9%.
For CCOC(=O)c1ccc(NC(=O)c2nc(S(=O)(=O)Cc3ccccc3)ncc2Cl)cc1 the results were VDR inh 32µM*, ALOX12 inh -1%, G9a block 22µM*, Sfp PPTase inh inconclusive, GRP78 ERSR act -13%, VDR inh confirm 13*, VDR FP inconclusive, VDR bla 15µM* and VDR cytotox 13µM*.
COC(=O)c1ccc(NC(=O)c2nc(S(=O)(=O)Cc3cccc(C)c3)ncc2Cl)cc1 was read as VDR inh 20µM*, ALOX12 inh -3%, G9a block 2%, Sfp PPTase inh inconclusive, GRP78 ERSR act -19%, VDR inh confirm 6*, VDR FP inconclusive, VDR bla 15µM* and VDR cytotox 12µM*.
For O=C(c1ccc2ccccc2c1)N1CCN(c2ccccn2)CC1 the results were VDR inh -14%, ALOX12 inh 0%, G9a block 6%, Sfp PPTase inh 13% and GRP78 ERSR act -1%.
For COc1ccc(-c2cc(C(F)(F)F)nc(S(C)(=O)=O)n2)cc1 the results were VDR inh 40µM*, ALOX12 inh inconclusive, G9a block -19%, Sfp PPTase inh -18%, GRP78 ERSR act -12%, VDR inh confirm 18*, VDR FP 28µM*, VDR bla inconclusive and VDR cytotox inconclusive.
`CCOC(=O)C1=C(Cc2ccc(OC)cc2)C(=O)c2ccccc2C1=O` gave VDR inh 7.9µM*, G9a block 2.8µM*, Sfp PPTase inh 10µM*, GRP78 ERSR act inconclusive, VDR inh confirm 0.71*, VDR FP inconclusive, VDR bla 23µM* and VDR cytotox inconclusive.

From PubChem
